In the library only some 7.4% were active in any assay of this set; here they are far more common.
FLuc counter = qHTS profiling assay for firefly luciferase inhibitor/activator using purifed enzyme and Km concentrations of substrates (counterscreen for miR-21 project) | Luciferin 4-monooxygenase (Photinus pyralis), P08659 | purified FLuc, Km substrates, luminescence inhibition | Potency, µM (top dose mostly 57.5 µM), without a hit: at the highest dose activity change, negative = inhibition, hits mostly inhibitors | 360,000 compounds, 6.9% hits | AID 588342, 2011;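 also: plate controls were vehicle for no effect and reference inhibitor for full effect; nearly all actives have a fitted effect of over 55% in size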
Target sequence (P08659 whole entry, looked up): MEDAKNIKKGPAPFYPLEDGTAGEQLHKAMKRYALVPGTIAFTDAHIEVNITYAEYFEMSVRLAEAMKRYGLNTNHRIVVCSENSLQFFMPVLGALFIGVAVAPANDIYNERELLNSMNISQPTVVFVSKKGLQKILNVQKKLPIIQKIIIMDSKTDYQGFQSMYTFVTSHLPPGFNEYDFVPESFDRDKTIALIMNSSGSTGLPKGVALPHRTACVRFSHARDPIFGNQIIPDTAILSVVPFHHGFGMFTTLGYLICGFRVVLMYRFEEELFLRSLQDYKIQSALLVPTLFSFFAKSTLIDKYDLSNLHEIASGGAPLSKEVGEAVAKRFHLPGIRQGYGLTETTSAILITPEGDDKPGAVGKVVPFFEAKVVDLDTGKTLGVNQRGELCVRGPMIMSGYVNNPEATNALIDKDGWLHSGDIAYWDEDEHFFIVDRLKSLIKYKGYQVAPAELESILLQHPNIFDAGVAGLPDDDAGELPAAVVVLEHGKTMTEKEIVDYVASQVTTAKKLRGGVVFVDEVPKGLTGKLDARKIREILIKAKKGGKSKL
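Purified P. pyralis luciferase, 10 nM final, with Km-level 10 uM D-luciferin and 10 uM ATP in 50 mM Tris acetate pH 7.5, 10 mM Mg acetate, 0.01% Tween-20, 0.05% BSA; 6-point qHTS titration about 60 µM downward; luminescence read.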
NPC1 promoter act = qHTS Assay for NPC1 Promoter Activators | Huh7 NPC1 promoter luciferase reporter, 24 h | Potency, µM (highest dose often 9.22 µM), inactives show at the highest dose activation, most hits filed as activators | 320,000 compounds, 2.4% hits; also: % of control where 0% means no effect; nearly all actives have a fitted effect of over 60% in size
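NPC1 promoter–luciferase Huh7 cells; 24 h compound; luminescence.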
Rab9 promoter act = qHTS Assay for Rab9 Promoter Activators; Huh7 Rab9 promoter-luciferase reporter, luminescence, 24 h; Potency, µM (series often up to 9.22 µM), for the others: at the top dose activation, negative = inhibition, most hits filed as activators; 320,000 compounds, 2.8% hits; AID 485297, 2010; also: % of control where 0% means no effect; nearly all actives have a fitted effect of over 60% in size
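Quantitative HTS format; Huh7 Rab9-luciferase reporter cells (1500/well) receive compound 2 h post-plating, incubate 24 h at 37 °C, then get luciferase reagent for 10 min before luminescence reading.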
ELG1 genotox = qHTS screen for small molecules that induce genotoxicity in human embryonic kidney (HEK293T) cells expressing luciferase-tagged ELG1. Potency, µM (top dose mostly 46 µM), without a hit: top-dose activity change, positive = activation, hits mostly activators. 330,000 compounds, 1.3% hits. HEK293T ELG1-luciferase reporter, luminescence, 16 h. AID 504466, 2011; also: % of control where 0% means no effect; nearly all actives have a fitted effect of over 60% in size
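16 hr compound incubation (37 °C, 5% CO2) of HEK293T cells carrying luciferase-tagged ELG1; luciferase then measured by ONE-Glo luminescence after 30 min at RT.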
SMN2 splice enh = qHTS Assay for Enhancers of SMN2 Splice Variant Expression. HEK293 SMN2-luciferase splicing reporter, luminescence, 30-36 h. Potency, µM (series often up to 46.1 µM), without a hit: at the top dose activity change, positive = activation, hits mostly activators. 210,000 compounds, 2.8% hits; also: % of control where 0% means no effect; nearly all actives have a fitted effect of over 55% in size
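qHTS luciferase splicing reporter: luminescence rises when SMN2 exon 7 is included in transfected HEK293 cells. Compound exposure lasted 30-36 h at 37C, with 4.5 mM final sodium butyrate as control, followed by a ONE-Glo read.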
Numbers without * were called inactive; ? = inconclusive; . = not tested or not shown; [ ] = another dose, or the depositor's remark. Calls follow the shape of the dose curve; as a rule, active = well fitted curve in the direction sought with a large enough effect; inconclusive = small, poorly fitted or top-dose-only effect, or another doubt; inactive = no such curve, though single readings can be large; an effect the other way counts as inactive or inconclusive. Potency is read from the fitted curve at half-maximal effect.

SMILES	FLuc counter	NPC1 promoter act	Rab9 promoter act	ELG1 genotox	SMN2 splice enh
Cn1c(/C(C#N)=C/c2ccccc2Br)nc2ccccc21	7.57µM*	.	.	.	4.5%
Cc1nc(S/C(=C/c2ccc(OCc3ccc(C(=O)O)cc3)cc2)C(=O)O)n[nH]1	26.9µM*	5.6%	-3.8%	0.2%	-31.4%
CCCCNC(=O)Nc1ccon1	1.2%	-0.5%	-8.6%	2.3%	-26.9%
Cc1nc2ccc(NC(=O)CS(=O)(=O)c3ccccc3)cc2s1	15.1µM*	?	?	?	.
Cc1ccc(NC(=O)c2c(C)nc3ccccn23)cc1C	8.49µM*	3.16µM*	1.78µM*	-0.8%	12.6µM*
CCOC(=O)/C=C/C(=O)Nc1ccc(-c2nnc3n2CCCCC3)cc1	-0.3%	2.2%	1.3%[1.84 µM]	0.8%	.
O=C(OC1CCCCC1)c1ccc(NC(=O)c2ccco2)cc1	13.5µM*	?	3.55µM*	8.3%	?
COc1cccc(N=Cc2c(O)c3ccccc3oc2=O)c1	1.9µM*	0.2%	6.1%	-0.2%	.
O=C(Nc1ccccc1N1CCOCC1)c1cc2ccccc2o1	9.53µM*	?	16.4%	4.3%	.
O=C(Nc1ccc(NC(=O)c2ccccc2F)cc1)c1cccs1	-14.9%	?	3.55µM*	?	.
COc1ccc(-c2cccc(C(=O)Nc3cccc(C(=O)O)c3)c2)cc1	12µM*	3.16µM*	3.16µM*	?	14.1µM*
CCOC(=O)c1[nH]c2ccc(OC)cc2c1NC(C)=O	-6.8%	5.7%	-10.7%	-1.2%	-2.7%
COC(=O)c1sccc1NC(=O)Nc1cccc([N+](=O)[O-])c1	6.75µM*	-1.9%	11.8%	6.5%	.
COc1ccccc1CNC(=O)c1oc2c(c1C)-c1nn(Cc3ccc(Cl)cc3)cc1CC2	-7.0%	.	.	.	.
C=CCC1(CC=C)CCCN1C(=O)CC1C(=O)NCCN1Cc1cccc(OC)c1OC (stereo unspecified)	-1.0%	-0.5%	-1.0%	-4.0%	.
CN(C)c1ccc(CC(=O)c2nc3ccccc3s2)cc1	8.49µM*	?	2.51µM*	?	-6.0%
COc1cc(C(=O)Nc2ccc(Cl)c(C(F)(F)F)c2)cc(OC)c1OC	21.3µM*	0.2%	8.9%	1.6%	-8.0%[1.84 µM]
Cc1cccc(CNc2ncnc3ccc(-c4c(C)noc4C)cc23)c1	.	.	.	.	5.62µM*
Clc1ccccc1OCc1nc(-c2ccc(Br)o2)no1	15.1µM*	29.8%	?	23.1µM*	?
CCOc1ccc(NC(=O)Cn2sc3nc(C)cc(C)c3c2=O)cc1	?	-2.2%	-1.9%	-0.6%	.
O=C(COc1ccc(Cl)cc1Cl)NC(=S)N1CCCc2ccccc21	26.9µM*	-26.2%	3.7%	2.7%	-28.8%
COc1cc(NC(=O)c2cc(Cl)c(OC)c(Cl)c2)ccc1NC(=O)c1cc2ccccc2o1	0.3%	.	.	.	-3.4%
Cc1cccc(C(=O)Nc2ccc(-c3nc4cc(C(C)C)ccc4o3)cc2)c1	?	.	.	.	-3.0%
O=C(Nc1nc(-c2cc3ccccc3oc2=O)cs1)c1ccc(Br)o1	6.3%	9.9%	3.8%	3.6%	28.4%
Cc1ccc(NC(=O)C(=O)NC2CCCCC2)cc1	?	1.58µM*	1.12µM*	?	5.01µM*
SMILES	FLuc counter	NPC1 promoter act	Rab9 promoter act	ELG1 genotox	SMN2 splice enh
COc1cccc(NC(=O)c2nnn(CCc3ccccc3)c2N)c1	15.1µM*	28.3%	27.8%	?	?
COc1cc(/C=N/NC(=O)C2COc3ccccc3O2)ccc1O (stereo unspecified)	?	0.9%	-1.4%	-3.6%	.
CCn1c(SCC(=O)O)nnc1-c1ccccc1OC	13.5µM*	4.47µM*	3.16µM*	23.1µM*	.
Cn1nccc1C(=O)N1CCN(S(=O)(=O)c2ccc(Br)s2)CC1	-0.9%	13.3%	20.4%	4.6%	.
CC1=C(C(=O)Nc2ccccc2C)C(c2cccnc2)n2nc(SCc3ccccc3)nc2N1 (stereo unspecified)	4.6%	.	.	.	.
Clc1ccc(-c2nnc(NC3=NCCCCC3)o2)cc1	0.426µM*	0.355µM*	0.316µM*	?	?
COc1ccc(NC(=O)CN2C(=O)COc3ccc(S(=O)(=O)N4CCCCC4)cc32)c(OC)c1	-0.7%	?	8.5%	0.6%[9.26 µM]	.
O=C(CCl)N(C1CCCC1)C1CCS(=O)(=O)C1 (stereo unspecified)	-0.5%	-1.2%	-6.7%	-12.4%	.
OCC[C@H]1C[C@@H](O)[C@H](O)[C@]2(Cc3ccccc3CO2)O1	3.9%	2.7%	-5.4%	2.6%	.
CCN(CC)c1ccc(C=Nc2cccnc2Cl)c(O)c1	2.39µM*	-6.4%	-5.3%[1.84 µM]	-1.0%	.
O=C(NCCc1ccc(Cl)cc1)c1cnccn1	-17.9%	16.4%	24.7%	16.1%	.
O=[N+]([O-])c1ccc(S(=O)(=O)Nc2ccccn2)cc1	-0.1%	-2.4%	5.6%	-0.5%	.
C=CCSc1nnc(NC(=O)c2cccc(S(=O)(=O)N(C)c3ccccc3)c2)s1	-0.3%	-1.0%	-2.9%	-3.5%	?
Cc1cccc(OCC(=O)Nc2cccc(C(=O)OCc3cc(=O)n4nc(C(C)C)sc4n3)c2)c1	-13.6%	.	.	.	.
NC(=O)C1CCN(C(=O)CC(c2ccccc2)c2ccccc2)CC1	-0.3%	1.0%	-0.7%	-3.3%	.
COc1ccc(-c2cc(C(=O)O)nc3ccc4ccccc4c23)cc1OC	4.26µM*	9.7%	2.8%	4.6%	14.9%
COc1cccc(/C=C2\Oc3ccc(O)cc3C2=O)c1O	3.38µM*	?	?	?	.
CCC(=O)c1ccc2c(c1)OCCO2	-18.3%	-1.5%	-2.1%	6.0%	.
COc1cccc(NC(=O)COc2ccc(Br)c(C)c2)c1	19µM*	-1.3%	10.6%	15.3%	.
Cc1cc(NCCN2CCOCC2)n2ncc(-c3ccccc3)c2n1	7.57µM*	0.708µM*	1.58µM*	8.2µM*	14.1µM*
C=CCNCc1cccn1-c1sc2c(c1C#N)CCCC2	2.3%	-5.0%	2.9%	-10.5%	?
Nc1nn2c(-c3ccccc3)cc(=O)[nH]c2c1N=Nc1ccc(O)cc1	6.75µM*	-1.6%	-0.6%[1.84 µM]	-10.9%	-44.1%
CN(C(=O)Cn1nc(Cc2cccnc2)c2ccccc2c1=O)c1cccc(C(F)(F)F)c1	-1.2%	.	.	.	-14.3%
O=C(Nc1ccccc1)N1CC[C@@]2(CCCN(C(=O)c3csnn3)C2)C1	.	.	.	.	-18.6%
Cc1ccc2nc(Nc3ccc(C)c(C)c3)c3nncn3c2c1	?	20.2%	20.3%	10.7%	.
COc1cccc(N2C(=NC(=O)C3CCCCC3)SC3CS(=O)(=O)CC32)c1 (stereo unspecified)	-0.5%	-5.0%	6.1%	6.2%	.
Cc1ccc2c(c1)NC(=O)CC(c1ccccc1)=N2	12µM*	9.6%	?	13.1%	?
CCN(CC)S(=O)(=O)c1cccc(C(=O)OCC(=O)c2ccc3c(c2)OCCO3)c1	0.536µM*	-2.0%	1.4%	-1.2%	-38.1%
